Experimental findings from PubChem BioAssay (EPA / NIEHS) are described below.

Several values for one entry are separate records, joined by “and”; a condition that tells them apart may be missing. Identical values can stand only once. A structure can be active in one record and inactive in another. Activity calls are given as the source filed them. The calls were made as follows: active = hit-call score of the fitted dose curve at least 0.9, where 1 is the maximum; inactive = score below 0.9.

What all share (conditions): primary human HUVEC with PBMC; actives raise or lower the signal
Read-out in assay [1]: Interleukin-1 alpha (IL1a), IL1A (gene 3552)
The assay is described as follows: BSK_LPS_IL1a: BioMAP Diversity Plus: LPS Assay for Interleukin-1 alpha (IL1a) Biomarker Activity (AID 2283080). The essentials:
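Primary human HUVEC and PBMC co-culture stimulated with LPS is dosed and harvested at 24 h. Both increases and decreases in ELISA-measured IL-1a are scored relative to DMSO.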

Read-out in assay [2]: Monocyte Chemoattractant Protein-1 (MCP1), CCL2 (gene 6347)
The assay is described as follows: BSK_LPS_MCP1: BioMAP Diversity Plus: LPS Assay for Monocyte Chemoattractant Protein-1 (MCP1) Biomarker Activity (AID 2283081).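 As to AC50: secreted MCP-1 protein quantified by ELISA in culture supernatant.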 The essentials: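 Values derive from bidirectional fitting against DMSO of ELISA-measured MCP-1 in a human primary endothelial and mononuclear cell co-culture, 24 h after chemical addition under LPS activation.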

Assay [3] is described as follows: BSK_LPS_PGE2: BioMAP Diversity Plus: LPS Assay for Prostaglandin E2 (PGE2) Biomarker Activity (AID 2283082). In a few lines: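 Endpoint derived from bidirectional curve fitting versus DMSO of ELISA-measured PGE2 in LPS-stimulated human primary vascular co-culture (HUVEC with PBMC) harvested at 24 h.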
Read-out in assay [4]: Macrophage colony-stimulating factor (MCSF), CSF1 (gene 1435)
The assay is described as follows: BSK_LPS_MCSF: BioMAP Diversity Plus: LPS Assay for Macrophage colony-stimulating factor (MCSF) Biomarker Activity (AID 2283083). In a few lines:
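Bidirectional fit versus DMSO of ELISA-measured M-CSF in co-cultured human umbilical vein endothelial cells and PBMC, sampled 24 h after dosing.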

Read-out in assay [5]: Tissue Factor, F3 (gene 2152)
The assay is described as follows: BSK_LPS_TissueFactor: BioMAP Diversity Plus: LPS Assay for Tissue Factor Biomarker Activity (AID 2283084). The essentials:
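Read-out: CD142 ELISA, 24 h. System: LPS-driven human endothelial/PBMC co-culture. Analysis: up- or down-signal fitted against DMSO.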

Read-out in assay [6]: Tumor necrosis factor (Homo sapiens) (UniProt P01375)
Nature of the assay: BSK_LPS_TNFa: BioMAP Diversity Plus: LPS Assay for Tumour Necrosis Factor alpha (TNFa) Biomarker Activity (AID 2283085).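 As to AC50: TNFa protein level quantified by ELISA in the co-culture.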 In a few lines: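 Primary human vascular co-culture of HUVEC and PBMC; TNFa ELISA 24 h after treatment, analysed as increase or decrease relative to DMSO control.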

Read-out in assay [7]: Vascular cell adhesion molecule 1 (VCAM1), VCAM1 (gene 7412)
The assay is described as follows: BSK_LPS_VCAM1: BioMAP Diversity Plus: LPS Assay for Vascular cell adhesion molecule 1 (VCAM1) Biomarker Activity (AID 2283086). The essentials:
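Primary human vascular co-culture (umbilical vein endothelium plus PBMC) stimulated with LPS received chemical; 24 h later VCAM-1 was read by ELISA. Overt cytotoxicity was assessed by sulforhodamine B staining of parallel cultures at the same time point.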

Read-out in another assay: CD38, CD38 (gene 952)
Nature of the assay: BSK_SAg_CD38: BioMAP Diversity Plus: SAg Assay for CD38 Biomarker Activity (AID 2283087). In a few lines: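 Fluorescence ELISA of cell-surface CD38 served as the read-out, with either increase or decrease fitted against DMSO controls. Cells were a human umbilical vein endothelium plus PBMC co-culture under SEB/TSST-1 stimulation, measured 24 h after dosing.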

Read-out in a further assay: CD40, CD40 (gene 958)
Nature of the assay: BSK_SAg_CD40: BioMAP Diversity Plus: SAg Assay for CD40 Biomarker Activity (AID 2283088). The essentials:
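Endpoint derived by fitting increases or decreases versus DMSO controls. CD40 is detected by fluorescence ELISA in a human vascular co-culture of endothelium and PBMC at 24 h.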

Read-out in a further assay: CD69, CD69 (gene 969)
Nature of the assay: BSK_SAg_CD69: BioMAP Diversity Plus: SAg Assay for CD69 Biomarker Activity (AID 2283089).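 As to AC50: cell surface CD69 protein quantified by ELISA with fluorescence detection.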 The essentials: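 HUVEC co-cultured with PBMC were dosed with chemical, and CD69 was measured by ELISA with fluorescence read-out 24 h later. Bidirectional curve fitting used DMSO as negative control and activity baseline.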

Sequence of Tumor necrosis factor (Homo sapiens) (P01375 whole entry, looked up): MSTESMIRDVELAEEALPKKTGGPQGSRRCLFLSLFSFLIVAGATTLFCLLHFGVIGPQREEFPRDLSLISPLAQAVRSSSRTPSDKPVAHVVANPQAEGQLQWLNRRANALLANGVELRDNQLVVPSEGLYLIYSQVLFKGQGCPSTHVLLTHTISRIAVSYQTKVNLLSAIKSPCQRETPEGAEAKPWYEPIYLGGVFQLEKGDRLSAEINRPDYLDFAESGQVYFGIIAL

As usually defined, the AC50 is the concentration giving half of the maximal activity seen. Turning to `O=C(O)C(F)(OC(F)(F)C(F)(F)C(F)(F)F)C(F)(F)F` (configuration not stated), the outcome in assay [1], in [2], in assay [3], in assay [4], in [5] and in [6] was inactive. Also, the outcome in assay [7] is “inactive”; in the assay with CD38, CD38 (gene 952), “inactive”; in the assay with CD40, CD40 (gene 958) it was “inactive”; with CD69, CD69 (gene 969), “inactive”. For the same molecule, the concentration at half-maximal activity (AC50) in assay [5] was 1.41 µM (active).

For the molecule `CC(C)(C)c1ccccc1OP(=O)(Oc1ccccc1)Oc1ccccc1`, the AC50 was 27.3 µM (active) in [1]; 20 µM (active) in assay [2]; 20 µM (active) in assay [4]; 20 µM (active) in [7]; 30.7 µM (active) with CD38, CD38 (gene 952); 28.3 µM (active) with CD40, CD40 (gene 958). The AC50 with CD69, CD69 (gene 969) was 27.5 µM (active). The result in [3], in assay [5] and in [6] was inactive.

On to `COP(=O)(O)OC`, for which the outcome in assay [1], in assay [2], in assay [3], in assay [4], in assay [5] and in assay [6] was inactive. For the same molecule, the outcome in [7] is “inactive”; in the assay with CD38, CD38 (gene 952) it was “inactive”; with CD40, CD40 (gene 958), “inactive”; with CD69, CD69 (gene 969) it was “inactive”.

In the case of `CCOP(=S)(OCC)SCSc1ccc(Cl)cc1`, the AC50 in assay [1] is 5.31 µM (active); in [4], 18.7 µM (active); in assay [7] it was 13.2 µM (active); in the assay with CD38, CD38 (gene 952), 20 µM (active); in the assay with CD40, CD40 (gene 958), 9.34 µM (active); with CD69, CD69 (gene 969), 20 µM (active). Further, the outcome in assay [2], in [3], in [5] and in assay [6] was inactive.

With `O=c1ssc(Cl)c1Cl`, the AC50 in assay [1] is 4.19 µM (active); in assay [2], 6.46 µM (active); in assay [3], 2.22 µM (active); in assay [4], 4.28 µM (active); in [5] it was 8.4 µM (active); in assay [7] it was 6.59 µM (active). In addition, the AC50 was 4.94 µM (active) with CD38, CD38 (gene 952); 5.44 µM (active) with CD40, CD40 (gene 958); 6.02 µM (active) with CD69, CD69 (gene 969). In assay [6], the outcome was inactive.

As for `Cc1cccc(N)c1`, the result in assay [1], in assay [2], in assay [3], in [4], in assay [5] and in [6] was inactive. Besides, the outcome in assay [7] is “inactive”; with CD38, CD38 (gene 952) it was “inactive”; in the assay with CD40, CD40 (gene 958) it was “inactive”; in the assay with CD69, CD69 (gene 969), “inactive”.

Turning to `ClC(Cl)=C(c1ccc(Cl)cc1)c1ccccc1Cl`, the AC50 in assay [1] was 26 µM (active); in assay [2], 29.6 µM (active); in [4], 20 µM (active); in [5] it was 20 µM (active); in assay [6], 31.7 µM (active); in assay [7], 32.9 µM (active). The AC50 is 20 µM (active) with CD38, CD38 (gene 952); 20 µM (active) with CD40, CD40 (gene 958); 14.6 µM (active) with CD69, CD69 (gene 969). Further, in assay [3], the outcome was inactive.

On to `OCC(F)(F)OC(F)(F)C(F)(F)OC(F)(F)C(F)(F)OC(F)(F)F`, for which the AC50 in assay [1] was 55.1 µM (active); in [2], 52.2 µM (active); in [3], 30 µM (active) and 46.8 µM (active); in [5], 49.8 µM (active); in assay [6], 50.8 µM (active) and 53.5 µM (active); in [7] it was 42.8 µM (active). The AC50 with CD38, CD38 (gene 952) was 48.8 µM (active); with CD40, CD40 (gene 958), 41.6 µM (active); with CD69, CD69 (gene 969), 24.4 µM (active) and 45.7 µM (active). Besides, the outcome in assay [1] is “inactive”; in [2] it was “inactive”; in assay [4], “inactive”; in [5] it was “inactive”; in assay [7], “inactive”; in the assay with CD38, CD38 (gene 952), “inactive”. Moreover, in the assay with CD40, CD40 (gene 958), the result was inactive.

As for `CCCCC(CC)COC(=O)c1c(Br)c(Br)c(Br)c(Br)c1C(=O)OCC(CC)CCCC` (configuration not stated), the result in [1], in assay [2], in assay [3], in [4], in [5] and in [6] was inactive. Besides, the outcome in [7] was “inactive”; in the assay with CD38, CD38 (gene 952) it was “inactive”; in the assay with CD40, CD40 (gene 958) it was “inactive”; with CD69, CD69 (gene 969), “inactive”.

Take `Nc1cc2c3c(c1)C(c1ccccc1)=N[C@@H](NC(=O)c1cccnc1)C(=O)N3CC2`: the result in [1], in assay [2], in [3], in assay [4], in assay [5] and in [7] was inactive. Also, in the assay with CD38, CD38 (gene 952), the outcome was inactive. Also, the AC50 was 1.46 µM (active) in assay [6]; 3.97 µM (active) with CD40, CD40 (gene 958); 0.837 µM (active) with CD69, CD69 (gene 969).
